Structures are written as SMILES.

50 compounds from ChEMBL document CHEMBL3433997, “St. Jude Leishmania screening dataset” (2016) can be followed below.

Assay type in all cases: functional
Assay [1] addresses Solute carrier family 2, facilitated glucose transporter member 1 (Homo sapiens) (UniProt P11166). Kind of assay: ST_JUDE_LEISH: Cytotoxicity at 2uM final concentration against transgenic Leishmania Mexicana promastigotes LmGLUT1 that are glucose transport deficient and complemented with the human glucose transporter GLUT1. Activity is measured by DNA content using SYBR green in vitro.

Assay [2] addresses Hexose transporter 1 (Plasmodium falciparum) (UniProt O97467). As to the kind of experiment: ST_JUDE_LEISH: Cytotoxicity at 2uM final concentration against transgenic Leishmania Mexicana promastigotes LmPfHT that are glucose transport deficient and complemented with the Plasmodium falciparum hexose transporter. Activity is measured by DNA content using SYBR green in vitro.
Assay [3] has as its target Glucose transporter (Leishmania mexicana) (UniProt O61059). As to the kind of experiment: ST_JUDE_LEISH: Cytotoxicity at 2uM final concentration against transgenic Leishmania Mexicana promastigotes LmGT2 that are glucose transport deficient and complemented with the L. Mexicana glucose transporter 2. Activity is measured by DNA content using SYBR green in vitro.

Chain of Solute carrier family 2, facilitated glucose transporter member 1 (Homo sapiens) (P11166 whole entry): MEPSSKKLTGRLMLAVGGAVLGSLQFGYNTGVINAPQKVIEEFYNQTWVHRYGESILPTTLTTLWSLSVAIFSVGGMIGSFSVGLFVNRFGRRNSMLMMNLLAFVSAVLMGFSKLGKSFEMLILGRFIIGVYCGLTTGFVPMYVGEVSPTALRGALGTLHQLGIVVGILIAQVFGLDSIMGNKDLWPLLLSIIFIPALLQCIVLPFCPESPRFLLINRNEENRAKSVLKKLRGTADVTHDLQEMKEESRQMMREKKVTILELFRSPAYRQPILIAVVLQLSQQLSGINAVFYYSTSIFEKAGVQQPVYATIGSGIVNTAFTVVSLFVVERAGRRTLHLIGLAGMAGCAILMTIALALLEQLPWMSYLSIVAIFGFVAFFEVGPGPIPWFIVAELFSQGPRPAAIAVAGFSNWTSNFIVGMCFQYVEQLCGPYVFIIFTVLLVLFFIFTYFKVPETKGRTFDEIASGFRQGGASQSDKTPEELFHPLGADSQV

Turning to `N=c1n(CCN2CCCCC2)c2ccccc2n1CC(=O)c1cccc([N+](=O)[O-])c1`, the inhibition (commonly the change of the read-out against control, counted positive when it falls) stood at 2.8% in assay [1], 4.32% in assay [2] and 0.59% in assay [3].

Regarding `CS(=O)(=O)CCNCc1cccc(-c2ccc3c(Nc4cc(O)c(Cl)cc4F)ccnc3c2)c1`, the results for the inhibition in assay [1], in assay [2] and in assay [3] were 6.47%, 4.71% and 2.65%, respectively.

For the compound `Cc1ccc2[nH]c(C)cc(=NN=CC=Cc3ccccc3)c2c1`, the inhibition is -0.92% in assay [1], 1.15% in assay [2] and -6.67% in assay [3].

With `CC(C)(C)c1nn(-c2ccc(Cl)cc2)c2[nH]c(=O)c(CNC3CCCC3)cc12`, the inhibition in assay [1] turned out to be 7.6%; in assay [2] it was 6.85%; in assay [3] it was 8.31%.

As for `Cc1nc2nc(N)nc(N)c2c(C)c1Cc1c(Cl)cccc1Cl`, the inhibition in assay [1] is 8.8%; in assay [2] it was 10.7%; in assay [3], 7.3%.

For the compound `Cn1cnc2c(Nc3ccncc3)nc(-c3ccc4ccccc4c3)nc21`, the inhibition in assay [1] was -0.3%; in assay [2], 0.97%; in assay [3], -0.56%.

As to `Cc1noc(C)c1-c1ccc2c(Nc3ccccc3N3CCOCC3)c(C(=O)NCc3ccccc3)cnc2c1`, the inhibition in assay [1] worked out at 8.19%; in assay [2] it was 5.91%; in assay [3], 1.84%.

Take `Fc1cccc(CNc2ncc(-c3ccsc3)c(-c3nccs3)n2)c1`: the inhibition in assay [1] is 1.64%; in assay [2], 1.96%; in assay [3] it was 2%.

Take `O=C(NC(=O)c1ccccc1)NC1CCN(c2ccnc3cc(Cl)ccc23)C1` (stereo not given): the values for the inhibition in assay [1], in assay [2] and in assay [3] were -0.37%, 1.75% and 0.92%, respectively.

For `O=C(NCCCCN1CCN(c2nsc3ccccc23)CC1)c1ccccc1C(=O)NCCCCN1CCN(c2nsc3ccccc23)CC1`, the inhibition is 2.17% in assay [1], -0.52% in assay [2] and -0.08% in assay [3].

With `FC(F)(F)c1ccc2[nH]c(-c3ccc(-c4cccc(CNCc5cnn(-c6ccccc6)n5)c4)s3)nc2c1`, the inhibition in assay [1] amounted to 2.87%; in assay [2], 3.4%; in assay [3], 2.46%.

In the case of `N=c1n(CCN2CCCCC2)c2ccccc2n1CC(O)c1cccc(Br)c1` (stereo not given), the results for the inhibition in assay [1], in assay [2] and in assay [3] were 3.65%, 4.03% and 3.65%, respectively.

Turning to `Cc1cc(N[C@@H](CC(C)C)C(=O)NCc2cccc(F)c2)nc(Nc2ccccc2)n1`, the inhibition in assay [1] was 4.15%; in assay [2] it was 2.87%; in assay [3], 1.1%.

On to `N=C(N)Nc1ccc(CCc2ccc(NC(=N)N)cc2)cc1`, for which the values for the inhibition in assay [1], in assay [2] and in assay [3] were 4.14%, 4.16% and 2.91%, respectively.

Consider `O=C(/C=C/c1ccc(F)c(Br)c1)NCCCCCN1CCC(c2c[nH]c3ccccc23)CC1`, for which the inhibition in assay [1] was 1.88%; in assay [2] it was 0.52%; in assay [3] it was -1.08%.

Take `Cc1cc(OCCCNC(=N)c2ccc3ccccc3c2)c(C(C)C)cc1Cl`: the inhibition in assay [1] is 2.28%; in assay [2], 2.39%; in assay [3], -0.77%.

Turning to `Cc1nc(O)c2c(ccc3ccc(CNc4ccc(C(=O)N[C@@H](CCC(=O)O)C(=O)O)cc4)cc32)n1`, the results for the inhibition in assay [1], in assay [2] and in assay [3] were 0.64%, 2.36% and 1.05%, respectively.

Take `Cc1cc(N[C@@H](Cc2ccccc2)C(=O)NCc2cccs2)nc(Nc2ccccc2)n1`: the inhibition in assay [1] is 9.96%; in assay [2] it was 9.21%; in assay [3] it was 3.98%.

As to `COc1ccc(-c2ccc(NC(=O)c3ccc(C#N)cc3)cc2)cc1CN1CCCC1`, the inhibition in assay [1] was 1.22%; in assay [2], 0.11%; in assay [3], -3.17%.

With `COc1cccc2cc(C(=O)N[C@@H](CC(C)C)C(=O)N[C@H](C=NN3CCOC3=O)CC(C)C)oc12`, the inhibition in assay [1] was 2.15%; in assay [2], 4.14%; in assay [3], 1.9%.

`COc1ccc(CNC2CCN(C)CC2)cc1-c1ccc(S(=O)(=O)NCCN2CCCC2)s1`: the inhibition in assay [1] was -3.47%; in assay [2], -0.23%; in assay [3] it was -2.9%.

Regarding `N#Cc1ccc(-c2ccc(C(=O)NCCCCN3CC=C(c4ccc5c(c4OCC4CC4)CCCC5)CC3)cc2)cc1`, the inhibition is 0.36% in assay [1], 1.41% in assay [2] and -0.24% in assay [3].

In the case of `Cc1nnsc1C(=O)Nc1cccc(-c2ccc(-c3nc4cc(C(F)(F)F)ccc4[nH]3)cc2)c1`, the inhibition was 1.55% in assay [1], 2.49% in assay [2] and -1.08% in assay [3].

For the compound `OC(c1cccc2ccccc12)C1CN(CCc2ccccc2)CCC1(O)c1ccccc1` (stereo not given), the inhibition worked out at 9.92% in assay [1], 11.8% in assay [2] and 3.51% in assay [3].

Regarding `Fc1ccc(NC(S)=NN=Cc2ccccn2)cc1`, the inhibition was 4.22% in assay [1], 2.09% in assay [2] and -1.91% in assay [3].

Take `COCCNCC(O)Cn1c2ccc(Cl)cc2c2cc(Cl)ccc21` (stereo not given): the inhibition in assay [1] is -1.12%; in assay [2], -1.7%; in assay [3] it was -0.53%.

For `COc1cccc(NC(=O)NC2CCN(c3ccnc(Nc4ccc(F)cc4)n3)C2)c1` (stereo not given), the values for the inhibition in assay [1], in assay [2] and in assay [3] were 0.39%, 6.07% and 3.8%, respectively.

In the case of `CC(CN(C)C)C(=O)Nc1ccc(-c2ccc(-c3nc4ccccc4[nH]3)cc2)cc1` (stereo not given), the results for the inhibition in assay [1], in assay [2] and in assay [3] were 3.03%, 3.01% and 5.36%, respectively.

`Cc1cnc(C(=O)Nc2cccc(-c3csc(-c4nc5ccccc5[nH]4)c3)c2)cn1`: the inhibition came out at 5.41% in assay [1], 1.2% in assay [2] and 3.93% in assay [3].

Regarding `CS(=O)(=O)CCNCc1nc(-c2ccc3c(Nc4ccc(F)c(O)c4)ccnc3c2)cs1`, the values for the inhibition in assay [1], in assay [2] and in assay [3] were 0.96%, 0.78% and 0.48%, respectively.

Regarding `NS(=O)(=O)CCc1cccc(Nc2nccc(-c3c(-c4cccc(NC(=O)c5c(F)cccc5F)c4)nn4ccccc34)n2)c1`, the inhibition stood at 4.25% in assay [1], 8.18% in assay [2] and 1.61% in assay [3].

With `COc1ccc(C2C(C(=O)OC3CCCCC3)=C(C)NC3=C2C(=O)CCC3)cc1Br` (stereo not given), the inhibition in assay [1] is 0.38%; in assay [2] it was -0.1%; in assay [3], 1.36%.

Consider `OC(CNCc1cccc(Oc2ccc(Cl)cc2)c1)c1cccc(C(F)(F)F)c1` (stereo not given), for which the inhibition in assay [1] is 1.7%; in assay [2], 1.81%; in assay [3], -0.71%.

Consider `CN(C)CCOc1ccc(-c2cc(-c3ccc(Cl)c(O)c3)c(-c3ccncc3)[nH]2)cc1`, for which the inhibition in assay [1] is -0.18%; in assay [2], -0.32%; in assay [3], 0.48%.

As for `Cc1n[nH]c2cc(Nc3ccnc(Nc4ccc(CN5CCOCC5)cc4)n3)ccc12`, the figures for the inhibition in assay [1], in assay [2] and in assay [3] were 12.7%, 9.89% and 14.2%, respectively.

Take `Fc1ccccc1-c1cc(Nc2ccncc2)nc(-c2cccnc2)n1`: the inhibition was 0.54% in assay [1], 1.28% in assay [2] and -6.71% in assay [3].

On to `COc1cccc(C2CCN(CCCCNC(=O)c3ccc(NC(=O)c4ccc(Cl)cc4)cc3)CC2)c1`, for which the inhibition was found to be 2.77% in assay [1], 2.82% in assay [2] and 3.37% in assay [3].

As for `COc1ccc(CC2(c3ccc(F)cc3)N=C(N)N(CCCc3ccccc3)C2=O)cc1` (stereo not given), the inhibition came to 5.85% in assay [1], 5.5% in assay [2] and 4.39% in assay [3].

In the case of `O=C(N[C@H]1CCN(Cc2ccc(OCCN3CCNCC3)c(Cl)c2)C1)c1ccc(Cl)c(Cl)c1`, the inhibition in assay [1] is -1.27%; in assay [2] it was -3.15%; in assay [3] it was -2.23%.

As for `N=C1NC(=O)C(=Cc2cn(-c3ccccc3)nc2-c2cccc(S(=O)(=O)N3CCCC3)c2)S1`, the inhibition is 8.5% in assay [1], 6.98% in assay [2] and 7.82% in assay [3].

Turning to `Nc1ccc(-c2ccc(NC(=O)Nc3cc(C(F)(F)F)ccc3F)cc2)cn1`, the inhibition in assay [1] stood at 7.37%; in assay [2], 4.54%; in assay [3] it was 2.2%.

As for `COCc1ccc(CN2CCC(C(=O)Nc3ccc(-c4nc5ccccc5[nH]4)cc3)CC2)o1`, the inhibition in assay [1] came out at 7.66%; in assay [2] it was 5.18%; in assay [3], 5.81%.

For `CCN(CC)CCN(Cc1ccc(-c2ccc(C(F)(F)F)cc2)cc1)C(=O)Cn1c(CCc2cccc(F)c2F)cc(=O)c2c1CCCC2`, the inhibition in assay [1] came to 11.6%; in assay [2] it was 12.3%; in assay [3], 9.85%.

As to `CCc1cccc(OCC2CCCN(c3ccc(C(=O)NC4CC4)cn3)C2)c1` (stereo not given), the inhibition in assay [1] amounted to 4.71%; in assay [2] it was 3.55%; in assay [3], 3.3%.

As for `CN(C)Cc1ccc(-c2cc3c(Nc4ccc(OCc5cccc(F)c5)c(Cl)c4)ncnc3s2)[nH]1`, the inhibition worked out at 2.15% in assay [1], 2.19% in assay [2] and 2.33% in assay [3].

`Cc1cc(N2CCNCC2)c2cc(NC(=O)Nc3ccc(Cl)c(Cl)c3)ccc2n1`: the results for the inhibition in assay [1], in assay [2] and in assay [3] were 3.19%, 3.7% and 3.64%, respectively.

As to `CCCCCn1c(Sc2ccc(C#N)c([N+](=O)[O-])c2)nnc1-c1ccccc1`, the inhibition came out at 8.41% in assay [1], 9.62% in assay [2] and 4.33% in assay [3].

As for `O=C(Nc1ccc(C(=O)OCC2CCCCC2)cc1)N[C@@H](Cc1ccc(O)cc1)C(=O)NC1CCN(Cc2ccc(O)cc2)C1` (stereo not given in full), the inhibition in assay [1] stood at 3.7%; in assay [2], 2.04%; in assay [3], 3.42%.

For the compound `Nc1nc(N)c2c(Oc3cccnc3)cccc2n1`, the inhibition in assay [1] is 0.1%; in assay [2], -1.61%; in assay [3], -0.57%.

With `COc1ccc2c(c1)[nH]c1c(C=Cc3ccccc3)nccc12`, the inhibition in assay [1] came out at 6.16%; in assay [2], 5.09%; in assay [3] it was 3.77%.
